# PubChem BioAssay (NCI)
# The panel holds about 83,000 compounds, 20% with a hit somewhere; the sample as a whole holds those more often.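 Step 1: grow cells in 96-well plates. Step 2: add test compound at a single concentration. Step 3: incubate 48 h. Step 4: record percent growth.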 A number with no mark means an inactive call. Active and inactive are the calls of the source. How the source made its calls: active means growth percent below 10; inactive means the rest.
# Legend:
# Experiment in all cases: NCI-60 one-dose screen, 48 h (100 = growth as untreated, 0 = no growth, -100 = all killed)
# Settings in all cases: 10 µM unless noted
# SK-MEL-2 melanoma = tested on: SK-MEL-2 melanoma
# EKVX NSCLC = tested on: EKVX NSCLC
# SN12C renal = tested on: SN12C renal
# UO-31 renal = tested on: UO-31 renal
# TK-10 renal = tested on: TK-10 renal
# ACHN renal = tested on: ACHN renal
# CAKI-1 renal = tested on: CAKI-1 renal
# A498 renal = tested on: A498 renal
# CCRF-CEM leukemia = tested on: CCRF-CEM leukemia
# MOLT-4 leukemia = tested on: MOLT-4 leukemia
# OVCAR-8 ovarian = tested on: OVCAR-8 ovarian
# OVCAR-5 ovarian = tested on: OVCAR-5 ovarian
# OVCAR-4 ovarian = tested on: OVCAR-4 ovarian
# SK-OV-3 ovarian = tested on: SK-OV-3 ovarian
# IGROV1 ovarian = tested on: IGROV1 ovarian
# OVCAR-3 ovarian = tested on: OVCAR-3 ovarian
# HS 578T breast = tested on: HS 578T breast
# NCI/ADR-RES ovarian = tested on: NCI/ADR-RES ovarian
# SR leukemia = tested on: SR leukemia
# RPMI-8226 leukemia = tested on: RPMI-8226 leukemia
SMILES,growth (SK-MEL-2 melanoma),growth (EKVX NSCLC),growth (SN12C renal),growth (UO-31 renal),growth (TK-10 renal),growth (ACHN renal),growth (CAKI-1 renal),growth (A498 renal),growth (CCRF-CEM leukemia),growth (MOLT-4 leukemia),growth (OVCAR-8 ovarian),growth (OVCAR-5 ovarian),growth (OVCAR-4 ovarian),growth (SK-OV-3 ovarian),growth (IGROV1 ovarian),growth (OVCAR-3 ovarian),growth (HS 578T breast) [%],growth (NCI/ADR-RES ovarian),growth (SR leukemia),growth (RPMI-8226 leukemia)
O=C(O)c1cc2cc(OCc3ccccc3)ccc2[nH]1,39.9%,87.3%,97.1%,74.4%,114%,98.7%,82.3%,98%,98.4%,99.5%,87.9%,109%,97.5%,94.7%,110%,102%,97.1,109%,,
CCOC(=O)c1cc(N)nc2ccccc12,99.9%,108%,109%,103%,106%,105%,102%,95%,,100%,108%,109%,109%,101%,120%,109%,82.7,104%,102%,
CC(=O)CC(c1ccc([N+](=O)[O-])cc1)c1c(O)c2ccccc2oc1=O (stereo not given),97%,108%,92.2%,76.7%,105%,98.1%,94.1%,70.3%,,100%,105%,100%,110%,108%,107%,109%,,105%,92.9%,108%
CCCCc1nc(Cl)c(C2CC(c3ccc(S(N)(=O)=O)cc3)=NN2c2ccc(C#N)cc2)[nH]1 (stereo not given),91%,89.5%,83%,70.5%,100%,101%,67.6%,74.2%,86.8%,76.1%,83.2%,88.5%,98.2%,96.4%,93%,92.5%,,107%,,
COc1ccccc1CNCCCN1C(=O)c2ccc3c4c(ccc(c24)C1=O)C(=O)N(CCCNCCCN)C3=O,-47.3% (active),34.7%,-56.8% (active),23.3%,33.3%,9.16% (active),31.9%,14.9%,7.88% (active),-24.5% (active),-24.4% (active),37.9%,-99.3% (active),34.7%,-2.92% (active),-19.3% (active),30.7,33.7%,,
COc1cc(NC(=O)CSc2nc3ccc(Cl)cc3c(=O)n2Cc2ccccc2)cc(OC)c1OC,77.6%,83.2%,88.5%,62.4%,72.9%,57.6%,76.9%,11.7%,93.8%,,68.7%,85.4%,81.1%,72%,84.9%,77.7%,47.4,67.7%,,
ClCc1c(Cl)c(Cl)c(Cl)c(CCl)c1Cl,87.7%,101%,41.5%,-21.7% (active),-73.9% (active),8.92% (active),-76.4% (active),89%,3.24% (active),13.3%,49.5%,118%,-66.2% (active),113%,4.3% (active),-94.5% (active),89.3,,,
Cc1cccc(/C=N/n2c(-c3ccc(Cl)cc3)nc3c(Br)cc(Br)cc3c2=O)c1,72.5%,52.3%,47.9%,41.8%,26.8%,13.5%,31.2%,99.6%,75.6%,55.4%,32.5%,50.2%,-3.16% (active),39.5%,31.9%,38.2%,65.1,30.5%,,
NC(=S)N1N=C(c2ccc(Cl)cc2)CC1c1cc2ccccc2[nH]c1=O (stereo not given),103%,109%,104%,82.7%,109%,107%,114%,89.5%,,72.5%,111%,108%,100%,104%,101%,119%,112,108%,82.4%,
O=C(O)CSc1ccc(NCc2oc(CO)cc(=O)c2O)cc1,119%,106%,98.2%,80%,111%,97.3%,98.4%,106%,,88.3%,102%,102%,103%,98.7%,105%,110%,90.9,94.3%,81.8%,
COc1ccc(NC(=O)c2sc3c(=O)[nH]c(C(F)(F)F)nc3c2C)cc1,91.5%,83.8%,99.8%,74.2%,104%,102%,85.4%,108%,90%,89.7%,,116%,,98.5%,90%,112%,104,102%,,95%
CC1(C)OC2OC3C(CN)OC(c4ccccc4)OC3C2O1 (stereo not given),103%,103%,103%,103%,104%,103%,92.5%,96.8%,104%,5.53% (active),103%,104%,111%,104%,121%,105%,118,100%,,
O=C1CCCN1C1CCN2CCCc3cccc1c32 (stereo not given),102%,102%,104%,81.3%,103%,106%,105%,99.2%,,78.9%,103%,99.9%,105%,110%,98.5%,121%,112,108%,83.5%,
COc1ccc(-c2nn(C(=O)NCCN(C)C)cc2-c2ccncc2)cc1Cl,32.7%,43.4%,49.6%,52.6%,17.1%,47.8%,51.1%,34.2%,47.9%,34.3%,20.4%,76.9%,57.6%,9.29% (active),54.1%,51.3%,66.5,14.5%,,
CNC(=O)c1c(NC(=O)c2ccc(C(C)C)cc2)sc2c1CCC(=O)C2,-6.19% (active),-4.35% (active),-10.8% (active),-99.6% (active),28.7%,-90.2% (active),-9.28% (active),-19.7% (active),1.96% (active),,11%,-45.9% (active),-74.3% (active),-3.87% (active),-52.7% (active),-10.8% (active),19.1,-7.01% (active),2.8% (active),-26.2% (active)
COc1cccc(-c2cc(-c3cccs3)c(C#N)c(=O)[nH]2)c1,107%,106%,103%,89.4%,122%,102%,96.8%,100%,100%,107%,100%,113%,104%,113%,108%,109%,96.4,116%,,
